# Measurements from PubChem BioAssay (NCI).
# Compounds without any hit were thinned out: in the full panel of roughly 83,000, 20% have a hit.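 The test compound was applied at a single concentration to cells in 96-well plates for 48 hours, and percent growth was recorded.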 Calls of active or inactive are those of the source. How the source made its calls: active means growth percent below 10; inactive means the rest.
# Test system: MCF7 breast
# Assay: NCI-60 one-dose screen, 48 h (100 = growth as untreated, 0 = no growth, -100 = all killed)
# Conditions: 10 µM unless noted
row,SMILES,growth
1,CSc1ccc(-c2n[nH]nc2-c2cc3ccccc3s2)cc1,27.7% (inactive)
2,Clc1ccc2c(NCCCNc3nc(-n4ccnc4)nc4ccccc34)ccnc2c1,76.5% (inactive)
3,CN1CCN(c2nc(NCCCNc3ccnc4cc(Cl)ccc34)c3ccccc3n2)CC1,29.9% (inactive)
4,CN(C)c1ccc(NC(=O)c2ccc(/C=C/C(=O)c3ncc[nH]3)cc2)cc1,12.1% (inactive)
5,COc1ccc(S(=O)(=O)N2CCCCC2)cc1NC(=O)c1[nH]c(C)c2c1CCCCC2=O,12.3% (inactive)
6,CCn1c(O)c(/C=N/NC(=O)C(C)c2ccc(CC(C)C)cc2)sc1=S (stereo not drawn),20.5% (inactive)
7,Cc1nn(-c2cc(=O)[nH]c3ccc(Cl)cc23)c(N)c1C#N,92.3% (inactive)
8,O=C1/C(=C(/c2ccccc2)N2CCOCC2)Cc2ccccc21,17.9% (inactive)
9,O=C(COc1cccc(/C=C2\COc3ccccc3C2=O)c1)Nc1nccs1,-12.5% (active)
10,CCN=C1C=CC(=C(c2ccc(N)cc2)c2ccc(N(CC)CC)c(C)c2)C=C1,-11.5% (active)
11,O=C(C(=O)c1ccc2c(c1)OCO2)c1ccc2c(c1)OCO2,102% (inactive)
12,COc1ccc(/C=C2\Oc3cc(OCCCCN4CCCC4)ccc3C2=O)cc1,39.6% (inactive)
13,COc1cc(-c2nn(-c3ccc(Br)cc3)cc2C(=O)O)ccc1O,81.5% (inactive)
14,O=c1ccccc(-c2ccc(-c3ccco3)cc2)c1O,15.3% (inactive)
15,Cn1cc(C(=O)c2nc(-c3c[nH]c4ccc(Br)cc34)no2)c2cc(F)ccc21,82.1% (inactive)
16,COc1ccc(O)c(N=Nc2nccs2)c1,64.3% (inactive)
17,CCc1nc(N)nc(N)c1C#CC(C)c1cc(-c2ccnc(C)c2)c2oc(C)nc2c1 (stereo not drawn),8.57% (active)
18,CC(=O)Nc1ccc(-n2c(O)c(/C=N/NC(=O)Cc3ccccc3Nc3c(Cl)cccc3Cl)sc2=S)cc1,92.3% (inactive)
19,O=Nc1c(O)c(Cl)cc2ccccc12,49.6% (inactive)

row,SMILES,growth
1,FC(F)(F)c1ccc(-c2cn3nc(-c4c[nH]c5ccc(Br)cc45)sc3n2)cc1,74.9% (inactive)
2,Cn1cc(-c2nonc2-c2c[nH]c3ccccc23)c2cccnc21,19.4% (inactive)
3,Cn1cc(-c2nonc2-c2cn(C)c3ccc(F)cc23)c2ccccc21,21.3% (inactive)
4,Brc1ccc(-c2csc(Nc3ccccn3)n2)cc1,34.5% (inactive)
5,Clc1ccc2c(NCCNc3nc(N4CCOCC4)nc4ccccc34)ccnc2c1,38.8% (inactive)
6,COc1ccc(-c2cc(-c3ccc(Nc4ccnc5cc(Cl)ccc45)cc3)nc(N3CCOCC3)n2)cc1,22.7% (inactive)
7,COc1cc2c(cc1-c1c(C)noc1C)ncc1nc(C3CCCC3)n([C@H](C)COC(F)F)c12,19.9% (inactive)
8,CCOc1cc2ncc(C#N)c(Nc3ccc(OCc4cccc(F)c4)c(Cl)c3)c2cc1NC(=O)CCCCC1CCSS1 (stereo not drawn),58.8% (inactive)
9,Oc1ccccc1-c1nnc(CNc2ccc(Cl)cc2)o1,14.2% (inactive)
10,COc1cc2c(cc1-c1c(C)noc1C)ncc1nc(C3CCCCC3)n([C@H](C)COC(F)F)c12,18.3% (inactive)
11,COc1cc(/C=C/C(=O)Nc2cccnc2Nc2ccc(F)cc2)cc(OC)c1OC,88.3% (inactive)
12,Cn1c(NCCc2ccc(O)c(O)c2)nc2c1c(=O)n(Cc1ccc(Cl)c(Cl)c1)c(=O)n2C,79% (inactive)
13,Cc1ccc(C2=NN3C(C2)c2cc(Br)ccc2OC32CCN(Cc3ccccc3)CC2)o1 (stereo not drawn),77.3% (inactive)
14,O=C1/C(=C/C(Cl)=C/c2ccccc2)SC(=S)N1CCc1ccc(O)cc1,26.4% (inactive)
15,NC(=O)c1cc(Br)ccc1NC(=O)/C=C/c1ccccc1,19.9% (inactive)
16,CC(O)CN(CC(C)O)c1ccc2c(c1)Cc1cc([N+](=O)[O-])ccc1-2 (stereo not drawn),99.2% (inactive)
17,C=C1C(=O)O[C@H]2[C@H]1CC/C(COC(=O)c1cc3cc(OC)ccc3[nH]1)=C\CC[C@@]1(C)O[C@@H]21,-61.3% (active)
18,COc1cc(C(=O)/C=C/c2cccnc2Nc2ccc(Cl)cc2)cc(OC)c1OC,-54.4% (active)
19,O=c1cc(CSc2nnc(SCc3cc(=O)oc4c3ccc3ccccc34)o2)c2ccc3ccccc3c2o1,93.7% (inactive)
